We go through 22 compounds from PubChem BioAssay (EPA / NIEHS).

Active and inactive are the calls of the source. How the source made its calls: active means hit-call score of the fitted dose curve at least 0.9, where 1 is the maximum; inactive means score below 0.9.

For orientation: AC50 means the midpoint of the concentration-response curve, whichever way the signal moves.

Read-out in assay [1]: Vascular cell adhesion molecule 1 (VCAM1), VCAM1 (gene 7412)
The assay can be described thus: BSK_4H_VCAM1: BioMAP Diversity Plus: 4H Assay for Vascular cell adhesion molecule 1 (VCAM1) Biomarker Activity (AID 2283033).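 On outcome: cell-surface VCAM-1 protein measured by ELISA.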 Particulars: primary human endothelial cells (HUVEC); actives raise or lower the signal. In outline: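 Endpoint derived from bidirectional fitting against DMSO controls of VCAM-1 ELISA signal in umbilical vein endothelial cells sampled at 24 h following treatment.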

Read-out in assay [2]: Interferon-gamma inducible Protein 10 (IP10), CXCL10 (gene 3627)
The experiment in a line: BSK_BE3C_IP10: BioMAP Diversity Plus: BE3C Assay for Interferon-gamma inducible Protein 10 (IP10) Biomarker Activity (AID 2283034). Particulars: primary human bronchial epithelial cells; actives raise or lower the signal. The essentials: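 Using primary human bronchial epithelial cultures, the assay captures IP-10 by ELISA one day (24 h) after exposure. Parallel SRB staining of total protein flags overt cytotoxicity. Fits run bidirectionally relative to DMSO.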

Read-out in assay [3]: Monokine induced gamma interferon (MIG), CXCL9 (gene 4283)
The assay can be described thus: BSK_BE3C_MIG: BioMAP Diversity Plus: BE3C Assay for Monokine induced gamma interferon (MIG) Biomarker Activity (AID 2283035).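 On outcome: MIG protein measured by ELISA in BE3C cultures after 24 h of dosing.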 Conditions: primary human bronchial epithelial cells; actives raise or lower the signal. In outline:
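ELISA read-out of MIG in human lung bronchial epithelial primary cultures, 24 h post-dosing. Bidirectional curve fit vs DMSO baseline.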

Read-out in assay [4]: Transforming growth factor beta 1 (TGFb1), TGFB1 (gene 7040)
The assay can be described thus: BSK_BE3C_TGFb1: BioMAP Diversity Plus: BE3C Assay for Transforming growth factor beta 1 (TGFb1) Biomarker Activity (AID 2283036;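 on outcome: TGF-b1 protein level measured by ELISA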). Conditions: primary human bronchial epithelial cells; actives raise or lower the signal. The essentials:
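In this human primary bronchial epithelial system, an ELISA quantified TGF-b1 one day after dosing. Endpoint changes in either direction were fitted relative to DMSO.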

Read-out in assay [5]: Plasminogen activator inhibitor-1 (PAI1), SERPINE1 (gene 5054)
The experiment in a line: BSK_BE3C_PAI1: BioMAP Diversity Plus: BE3C Assay for Plasminogen activator inhibitor-1 (PAI1) Biomarker Activity (AID 2283037). Conditions: primary human bronchial epithelial cells; actives raise or lower the signal. The essentials:
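PAI-1 biomarker levels in treated human bronchial epithelial cells are determined by ELISA at 24 h. Both increases and decreases relative to DMSO are fitted.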

Read-out in assay [6]: urokinase plasminogen activator (uPA), PLAU (gene 5328)
The experiment in a line: BSK_BE3C_uPA: BioMAP Diversity Plus: BE3C Assay for urokinase plasminogen activator (uPA) Biomarker Activity (AID 2283038).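 On outcome: uPA protein level quantified by ELISA in cell cultures; uPA read one day after compound addition.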 Conditions: primary human bronchial epithelial cells; actives raise or lower the signal. In outline: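 Measured by ELISA: uPA from human primary bronchial epithelial cells 24 h after chemical treatment. Values derive from bidirectional curve fitting with DMSO serving as negative control. Total protein by SRB staining in parallel wells flagged overt cytotoxicity.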

Read-out in assay [7]: Urokinase-type plasminogen activator receptor (uPAR), PLAUR (gene 5329)
The assay can be described thus: BSK_BE3C_uPAR: BioMAP Diversity Plus: BE3C Assay for Urokinase-type plasminogen activator receptor (uPAR) Biomarker Activity (AID 2283039).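 On outcome: uPAR protein level measured by ELISA on the cells; cells exposed to compound for one day before measurement.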 Conditions: primary human bronchial epithelial cells; actives raise or lower the signal. In outline: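 A uPAR ELISA serves as the readout, taken 24 h after treating primary human bronchial epithelial cells. Responses in either direction are fitted against DMSO, which defines baseline activity.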

Read-out in assay [8]: Interleukin-6 (IL6), IL6 (gene 3569)
The experiment in a line: BSK_CASM3C_IL6: BioMAP Diversity Plus: CASM3C Assay for Interleukin-6 (IL6) Biomarker Activity for (AID 2283040). Conditions: primary human coronary artery smooth muscle cells; actives raise or lower the signal.

Read-out in assay [9]: Tissue plasminogen activator (tPA), PLAT (gene 5327)
The assay can be described thus: BSK_BE3C_tPA: BioMAP Diversity Plus: BE3C Assay for Tissue plasminogen activator (tPA) Biomarker Activity (AID 2283041).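 On outcome: tPA level quantified by ELISA one day after compound addition.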 Particulars: primary human bronchial epithelial cells; actives raise or lower the signal. The essentials: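 Bidirectional curve fitting relative to DMSO defined activity, with tPA detected by ELISA in chemically treated human bronchial epithelial primary cells at 24 hours.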

Read-out in assay [10]: Interleukin-8 (IL8), CXCL8 (gene 3576)
The experiment in a line: BSK_CASM3C_IL8: BioMAP Diversity Plus: CASM3C Assay for Interleukin-8 (IL8) Biomarker Activity (AID 2283042).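 Further: IL-8 protein level quantified by ELISA.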 Particulars: primary human coronary artery smooth muscle cells; actives raise or lower the signal.

For the compound `CC(C)=CCC/C(C)=C\CO`, the result in [1], in assay [2], in assay [3], in assay [4], in assay [5] and in assay [6] was inactive. Besides, the outcome in assay [7], in assay [8], in assay [9] and in assay [10] was inactive.

Regarding `CCCCC(CC)COC(=O)CCCCCCCCC(=O)OCC(CC)CCCC` (stereo not given), the result in assay [1], in assay [2], in [3], in [4], in [5] and in assay [6] was inactive. The outcome in [7], in assay [8], in assay [9] and in [10] was inactive.

On to `CC(C)CC(C)(O)C#CC(C)(O)CC(C)C` (stereo not given), for which the outcome in [1], in assay [2], in assay [3], in assay [4], in assay [5] and in assay [6] was inactive. The outcome in [7], in assay [8], in [9] and in assay [10] was inactive.

For the compound `CN(C)c1ccc(Cc2ccc(N(C)C)cc2)cc1`, the outcome in assay [1], in assay [3], in [4], in [5], in assay [6] and in [7] was inactive. For the same compound, the outcome in assay [8], in [9] and in [10] was inactive. In assay [2], the AC50 is 28.8 µM (active).

In the case of `CCOCCO`, the outcome in [1], in [2], in [3], in assay [4], in [5] and in [6] was inactive. The outcome in assay [7], in [8], in assay [9] and in assay [10] was inactive.

For the compound `CCCCCCCCCCCCc1ccccc1`, the result in assay [1], in [2], in assay [3], in [4], in [5] and in assay [6] was inactive. Also, the result in assay [7], in assay [8], in assay [9] and in assay [10] was inactive.

For the compound `CCCCCCCCCCCCCCCO`, the AC50 in assay [1] is 37.5 µM (active). The result in [2], in assay [3], in assay [4], in assay [5], in assay [6] and in assay [7] was inactive. The outcome in [8], in assay [9] and in assay [10] was inactive.

With `CCNc1ccccc1`, the result in [1], in assay [2], in assay [3], in assay [4], in [5] and in assay [6] was inactive. Moreover, the outcome in assay [7], in assay [8], in assay [9] and in [10] was inactive.

As to `CCCN(C1CCN(C(=O)C2CCNCC2)CC1)[C@@H]1CCc2ccc(OC)cc2C1`, the outcome in [1], in assay [2], in assay [3], in assay [4], in assay [5] and in assay [6] was inactive. Also, the result in assay [7], in assay [8], in assay [9] and in assay [10] was inactive.

Consider `O=C(O)c1cc(N=Nc2ccc(S(=O)(=O)Nc3ccccn3)cc2)ccc1O`, for which the result in assay [1], in assay [2], in [3], in assay [4], in assay [5] and in assay [6] was inactive. For the same compound, the outcome in assay [7], in [8], in assay [9] and in assay [10] was inactive.

For the compound `O=C1OC(=O)C2C3C=CC(C3)C12` (stereo not given), the outcome in [1], in assay [2], in assay [3], in assay [4], in assay [5] and in assay [6] was inactive. Moreover, the outcome in [7], in assay [8], in [9] and in assay [10] was inactive.

As to `O=C1CCC(N2C(=O)c3ccccc3C2=O)C(=O)N1` (stereo not given), the result in assay [1], in [2], in assay [3], in assay [4], in assay [5] and in assay [6] was inactive. The result in assay [7], in assay [8], in assay [9] and in [10] was inactive.

`CN(C)c1ccc(N=NS(=O)(=O)O)cc1`: the AC50 in assay [1] was 8.31 µM (active). The outcome in [2], in assay [3], in assay [4], in [5], in assay [6] and in assay [7] was inactive. The outcome in assay [8], in assay [9] and in [10] was inactive.

Regarding `COC(=O)c1c(Cl)c(Cl)c(C(=O)OC)c(Cl)c1Cl`, the result in assay [1], in [2], in assay [3], in assay [4], in assay [5] and in [6] was inactive. Besides, the outcome in [7], in assay [8], in assay [9] and in assay [10] was inactive.

Take `CC(C)=CCCC(C)=CC=O`: the result in assay [1], in assay [2], in [3], in [4], in [5] and in assay [6] was inactive. Besides, the outcome in assay [7], in assay [8], in assay [9] and in assay [10] was inactive.

Turning to `CNS(=O)(=O)c1cc(C(=O)N2CCC(CCN3C4CCC3CC(n3c(C)nc5ccccc53)C4)(c3cccc(F)c3)CC2)c(Cl)cc1F` (stereo not given), the outcome in assay [1], in assay [2], in assay [3], in assay [4], in assay [5] and in assay [6] was inactive. Further, the result in assay [7], in assay [9] and in assay [10] was inactive. Moreover, the AC50 in [8] is 5.62 µM (active).

Take `Cc1ccc(C)c(O)c1`: the result in assay [1], in [2], in [3], in [4], in assay [5] and in assay [6] was inactive. Moreover, the result in assay [7], in assay [8], in assay [9] and in assay [10] was inactive.

In the case of `CCOc1cccc(-n2cc(C(=O)N3CCN(c4cc(C(=O)O)c5ccccc5c4)CC3)nc2-c2ccc(C)cc2)c1`, the AC50 in assay [1] is 29.9 µM (active); in assay [2], 15 µM (active); in assay [3], 32.6 µM (active); in assay [4], 27.4 µM (active); in [5], 19.2 µM (active); in [6], 16.8 µM (active). Besides, the AC50 in assay [7] was 15.7 µM (active); in assay [8], 30.3 µM (active); in assay [9], 9.89 µM (active). For the same compound, the outcome in assay [10] was inactive.

As to `CCn1nc(Cc2ccccc2)cc1C1CCN(C[C@H]2C[C@H](N(C)[C@@H](C(=O)O)C(C)C)C[C@@H]2c2cccc(F)c2)CC1`, the outcome in assay [1], in assay [2], in assay [3], in [4], in assay [5] and in [6] was inactive. Also, the outcome in assay [7], in assay [8], in assay [9] and in assay [10] was inactive.

With `Clc1nc(Cl)c(Cl)c(Cl)c1Cl`, the AC50 in assay [1] is 20 µM (active). Further, the outcome in assay [2], in assay [3], in assay [4], in [5], in assay [6] and in [7] was inactive. For the same compound, the outcome in assay [8], in assay [9] and in assay [10] was inactive.

With `CC(=O)OCCC(C)C`, the outcome in [1], in assay [2], in [3], in assay [4], in [5] and in [6] was inactive. In addition, the result in assay [7], in assay [8], in [9] and in assay [10] was inactive.

As to `CCCC(=O)OCC`, the result in assay [1], in assay [2], in assay [3], in assay [4], in assay [5] and in assay [6] was inactive. Besides, the result in assay [7], in [8], in assay [9] and in assay [10] was inactive.
